Hits are enriched below; roughly 11% of the tested compounds scored in any of these assays.
JMJD2A Tudor inh: qHTS Assay for Inhibitors of JMJD2A-Tudor Domain; actives 4.4% (n = 390,000); Lysine-specific demethylase 4A (Homo sapiens), O75164; AlphaScreen JMJD2A-Tudor / H3K4me3 peptide binding; Potency, µM (doses to about 114 µM), for inactives: top-dose activity change, negative = inhibition, usual class: inhibitors; also: potency is read from the fitted curve at half-maximal effect; % is scaled to controls: 0 for no effect and ±100 for the full control effect; nearly all actives have a fitted effect of over 50% in size
G9a inh: qHTS Assay for Inhibitors of Histone Lysine Methyltransferase G9a. AID 504332, 2011. G9a H3K9 monomethylation, AlphaScreen, 2 h. Potency, µM (series often up to 102 µM), inactives show top-dose activity, negative = inhibition, hits mostly inhibitors. actives 8.8% (n = 350,000); also: potency is read from the fitted curve at half-maximal effect; % is scaled to controls: 0 for no effect and ±100 for the full control effect; nearly all actives have a fitted effect of over 75% in size
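Methyltransferase reactions run at room temperature for 2 h (20 nM enzyme, 500 nM biotin-H3K9 peptide, 20 uM SAM) after a 15 min compound preincubation; product detected by AlphaScreen beads and anti-H3K9me1 antibody.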
L3MBTL1 block: qHTS Assay for the Inhibitors of L3MBTL1; Potency, µM (doses to about 57.1 µM), without a hit: at the highest dose activity, negative = inhibition, usual class: inhibitors; actives 0.66% (n = 230,000); AlphaScreen L3MBTL1–H3K9me1 peptide binding; also: potency is read from the fitted curve at half-maximal effect; % is scaled to controls: 0 for no effect and ±100 for the full control effect; nearly all actives have a fitted effect of over 60% in size
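AlphaScreen assay: L3MBTL1 (50 nM final) was preincubated 30 min at room temperature with biotinylated H3(1-15)K9me1 peptide (75 nM final), then 30 min with library compounds; streptavidin donor and nickel chelate acceptor beads (10 ug/mL final) added, 30 min dark.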
BAZ2B block: qHTS Assay for Inhibitors of BAZ2B | Bromodomain adjacent to zinc finger domain protein 2B (Homo sapiens), Q9UIF8 | AlphaScreen BAZ2B-H3K14Ac peptide displacement | Potency, µM (top dose mostly 114 µM), for inactives: top-dose activity change, negative = inhibition, most hits filed as inhibitors | actives 4.4% (n = 360,000) | AID 504333, 2011; also: potency is read from the fitted curve at half-maximal effect; % is scaled to controls: 0 for no effect and ±100 for the full control effect; nearly all actives have a fitted effect of over 60% in size
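AlphaScreen displacement of biotin-H3(5-23)K14Ac peptide (50 nM final) from BAZ2B (50 nM final) in PBS pH 7.4, 0.01% Tween-20; complex preformed 30 min RT, then compounds (top 110 uM) 30 min RT, beads 20 min dark.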
HP1b chromo inh: HTS for Inhibitors of HP1-beta Chromodomain Interactions with Methylated Histone Tails; Potency, µM (doses to about 114 µM), for inactives: top-dose activity change, negative = inhibition, hits mostly inhibitors; Chromobox protein homolog 1 (Homo sapiens), P83916; AlphaScreen HP1-beta / biotin-H3K9me3 peptide binding; actives 0.56% (n = 390,000); also: potency is read from the fitted curve at half-maximal effect; nearly all actives have a fitted effect of over 70% in size
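AlphaScreen: HP1-beta (50 nM) preformed 30 min with biotin-H3(1-18)K9me3 peptide (50 nM) in PBS pH 7.4, 0.01% Tween-20. Compound added for 30 min at RT, then streptavidin donor/nickel chelate acceptor beads (10 ug/mL) for 30 min.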
PI5P4Ka inh: qHTS for Inhibitors of phosphatidylinositol 5-phosphate 4-kinase (PI5P4K); PI5P4Kalpha enzyme, ADP-Glo luminescence, 60 min; stronger effect = lower value; max response, %; actives 1.2% (n = 330,000); active = max response of -50% or lower; inconclusive = between -30% and -50%; inactive = -30% or higher; also: value at the top dose of about 77 µM; % is scaled to controls: 0 for no effect and ±100 for the full control effect
Target sequence (P48426 whole entry, looked up): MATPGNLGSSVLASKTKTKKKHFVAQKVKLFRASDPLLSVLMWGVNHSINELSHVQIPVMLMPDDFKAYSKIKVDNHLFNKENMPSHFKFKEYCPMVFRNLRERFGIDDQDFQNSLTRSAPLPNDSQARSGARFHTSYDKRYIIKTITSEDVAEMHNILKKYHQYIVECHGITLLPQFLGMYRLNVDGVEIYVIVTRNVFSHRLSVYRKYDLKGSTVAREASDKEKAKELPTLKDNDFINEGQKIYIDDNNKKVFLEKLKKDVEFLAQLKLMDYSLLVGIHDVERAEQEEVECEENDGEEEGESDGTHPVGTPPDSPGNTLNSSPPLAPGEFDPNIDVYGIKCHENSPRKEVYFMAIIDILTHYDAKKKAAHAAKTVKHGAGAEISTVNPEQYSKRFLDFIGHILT
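ADP-Glo luminescence end-point read after a 60 min room-temperature kinase reaction of PI5P4Kalpha plus substrate, initiated with ATP at 5 microM final. Buffer: 0.038 M HEPES pH 7.4, EGTA, 0.1% CHAPS, 5% DMSO.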
Active calls of the source: *; ? = inconclusive; . = no result shown; [ ] = remark or other dose. Unless noted, calls follow the shape of the dose curve; as a rule, active = well fitted inhibition curve with a large enough effect; inconclusive = small, poorly fitted or top-dose-only effect; inactive = no such curve, though single readings can be large or run the other way.

SMILES	JMJD2A Tudor inh	G9a inh	L3MBTL1 block	BAZ2B block	HP1b chromo inh	PI5P4Ka inh
Oc1ccccc1C1=Nc2nc3ccccc3n2C(c2ccccc2)C1 (centres undefined)	?	13µM*	-12%	?	4%	-13
Cc1c(Cl)cccc1-c1ccc(C(=O)Nc2ccc(F)cc2)o1	12%	-49%[59 µM]	.	?	22%	.
CN1CCN(C(=S)NC(=O)/C=C/c2cccs2)CC1	?	50µM*	-5%	-17%	24%	-20
CNCCCOc1cccc(OC(C)C)c1	1.6µM*	13µM*	.	50µM*	?	2
NC(=O)c1c(NC(=O)c2cccnc2Cl)sc2c1CCCC2	-3%	18µM*	12%	-5%	17%	-6
O=[N+]([O-])c1cccc(C=NNc2ccc3ccccc3n2)c1O	22µM*	.	.	.	19%	?
CCN(CC)CCN1C(=O)C(=O)/C(=C(/O)c2c(C)[nH]c(C(=O)OC)c2C)C1c1ccco1 (centres undefined)	?	?	3%	-36%	14%	.
Cc1ccc(C2=Nn3c(COc4ccc(Cl)cc4)nnc3SC2CC(=O)O)cc1 (centres undefined)	-8%	40µM*	.	?	4%	-6
Cc1cc(=O)n2[nH]c(N)c(N=Nc3ccccc3)c2n1	-21%	-9%[59 µM]	-2%	0%	11%	-9
COc1ccc(-n2sc3c(c2=S)-c2cc(OC)ccc2NC3(C)C)cc1	3.2µM*	10µM*	32µM*	11µM*	10µM*	17
COc1ccc(CNc2nc3ccccc3n2CCN2CCCCC2)cc1	-17%	?	-5%[11.4 µM]	-29%	16%	1
Clc1ccccc1-c1nnc(-c2ccccc2CNc2ccc(Br)cc2)o1	2%	2%[59 µM]	.	-2%	42%	.
Cc1ccc(NC(=S)/C(=C(\[O-])c2ccc(C)c([N+](=O)[O-])c2)[n+]2ccccc2)cc1C	.	?	-12%	56µM*	.	.
CCN(CC)S(=O)(=O)c1ccc(C(=O)Nc2cc(C)cc(C)c2)cc1	-3%	8%[12.7 µM]	3%	-5%	23%	1
COc1cc(OC)cc(C(=O)c2c(C)c(C#N)c3ccccn23)c1	34%	-1%	.	5%	71%	-11
CC1CCN(S(=O)(=O)c2ccc(C(=O)OC(C)C(=O)NC3CCCCC3C)cc2)CC1 (centres undefined)	-7%	32µM*	.	-10%	20%	2
O=c1c(-c2ccc(F)cc2)nc2cnc(Oc3cccc(Cl)c3)nc2n1C[C@H]1CCCO1	.	0%[0.501 µM]	.	.	.	.
CCc1cccc2c(-c3ccccc3)nc(SCC(=O)Nc3ccccc3)nc12	-17%	-1%[59 µM]	.	-2%	26%	.
O=C1C(=O)N(c2cccc(Cl)c2)C(c2ccccc2[N+](=O)[O-])/C1=C(\O)c1ccccc1 (centres undefined)	?	28µM*	0%	79µM*	-8%	.
CNC(=S)N/N=C(\C)c1ccc2c(c1)OCCO2	-6%	-12%[59 µM]	-5%	?	-1%	-76*
CS(=O)(=O)c1ncc(Cl)c(C(=O)N2CCN(c3cccc(Cl)c3)CC2)n1	-17%	13µM*	.	?	32%	.
CC(C)CC(=O)Nc1c(C(=O)N2CCN(c3ccccc3)CC2)oc2ccccc12	-32%	14µM*	.	-34%	25%	.
